These targets were tested with CN[C@@H]1C[C@H]2O[C@@](C)([C@@H]1OC)n1c3ccccc3c3c4c(c5c6ccccc6n2c5c31)C(=O)NC4 [staurosporine] (assay: log2 fold change of tryptic peptide abundance, ligand vs vehicle (limited proteolysis) (log2 ratio); higher = more trypsin-susceptible (destabilized)). Details: ligand concentration: 20 uM; sample: mouse liver crude lysate; replicate design: treated separately.

Chain of UniProt P12710 (P12710 whole entry): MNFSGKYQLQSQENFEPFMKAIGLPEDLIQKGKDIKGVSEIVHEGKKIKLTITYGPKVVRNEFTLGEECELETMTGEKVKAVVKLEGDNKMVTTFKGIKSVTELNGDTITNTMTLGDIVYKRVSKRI
Chain of UniProt Q91V04 (Q91V04 whole entry): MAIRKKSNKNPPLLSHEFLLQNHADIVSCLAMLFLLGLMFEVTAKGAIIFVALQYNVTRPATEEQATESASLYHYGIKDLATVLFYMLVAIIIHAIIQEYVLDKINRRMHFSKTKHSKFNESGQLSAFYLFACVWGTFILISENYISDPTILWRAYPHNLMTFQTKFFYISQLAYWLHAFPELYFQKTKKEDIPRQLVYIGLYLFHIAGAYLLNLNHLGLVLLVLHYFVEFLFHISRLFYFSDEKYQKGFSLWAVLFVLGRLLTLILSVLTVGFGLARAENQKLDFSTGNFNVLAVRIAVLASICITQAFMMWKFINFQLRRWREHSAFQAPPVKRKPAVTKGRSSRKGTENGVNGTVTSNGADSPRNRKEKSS
Chain of UniProt O55137 (O55137 whole entry): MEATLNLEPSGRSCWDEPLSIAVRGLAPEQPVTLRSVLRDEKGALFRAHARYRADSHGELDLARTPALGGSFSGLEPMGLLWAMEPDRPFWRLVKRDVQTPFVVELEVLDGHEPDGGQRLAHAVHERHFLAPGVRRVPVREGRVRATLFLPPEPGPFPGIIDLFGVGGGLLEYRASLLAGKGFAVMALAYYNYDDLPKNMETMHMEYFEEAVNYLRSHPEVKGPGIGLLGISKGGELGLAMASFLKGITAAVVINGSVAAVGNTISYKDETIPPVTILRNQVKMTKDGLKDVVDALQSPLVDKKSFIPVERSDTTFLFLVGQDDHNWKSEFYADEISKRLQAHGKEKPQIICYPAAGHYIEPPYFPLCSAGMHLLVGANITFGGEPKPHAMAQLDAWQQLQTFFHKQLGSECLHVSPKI
Chain of UniProt P42932 (P42932 whole entry): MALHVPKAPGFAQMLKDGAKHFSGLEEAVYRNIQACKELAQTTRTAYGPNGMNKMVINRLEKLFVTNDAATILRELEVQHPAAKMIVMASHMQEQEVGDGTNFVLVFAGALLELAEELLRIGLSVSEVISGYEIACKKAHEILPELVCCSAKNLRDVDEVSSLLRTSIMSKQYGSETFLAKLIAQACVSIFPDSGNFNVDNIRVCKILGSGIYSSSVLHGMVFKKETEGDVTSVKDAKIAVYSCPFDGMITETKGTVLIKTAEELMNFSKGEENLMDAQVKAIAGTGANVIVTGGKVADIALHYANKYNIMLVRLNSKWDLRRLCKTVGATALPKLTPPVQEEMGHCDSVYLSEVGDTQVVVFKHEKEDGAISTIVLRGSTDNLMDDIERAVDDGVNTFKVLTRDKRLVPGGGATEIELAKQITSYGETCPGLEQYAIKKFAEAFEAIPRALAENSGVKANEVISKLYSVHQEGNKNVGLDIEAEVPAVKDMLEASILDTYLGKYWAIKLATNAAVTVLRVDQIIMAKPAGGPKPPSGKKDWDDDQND
Chain of UniProt P56395 (P56395 whole entry): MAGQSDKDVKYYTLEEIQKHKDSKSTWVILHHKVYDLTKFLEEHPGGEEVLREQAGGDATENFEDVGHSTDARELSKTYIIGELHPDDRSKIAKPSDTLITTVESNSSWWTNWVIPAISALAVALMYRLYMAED
Chain of UniProt A2ATU0 (A2ATU0 whole entry): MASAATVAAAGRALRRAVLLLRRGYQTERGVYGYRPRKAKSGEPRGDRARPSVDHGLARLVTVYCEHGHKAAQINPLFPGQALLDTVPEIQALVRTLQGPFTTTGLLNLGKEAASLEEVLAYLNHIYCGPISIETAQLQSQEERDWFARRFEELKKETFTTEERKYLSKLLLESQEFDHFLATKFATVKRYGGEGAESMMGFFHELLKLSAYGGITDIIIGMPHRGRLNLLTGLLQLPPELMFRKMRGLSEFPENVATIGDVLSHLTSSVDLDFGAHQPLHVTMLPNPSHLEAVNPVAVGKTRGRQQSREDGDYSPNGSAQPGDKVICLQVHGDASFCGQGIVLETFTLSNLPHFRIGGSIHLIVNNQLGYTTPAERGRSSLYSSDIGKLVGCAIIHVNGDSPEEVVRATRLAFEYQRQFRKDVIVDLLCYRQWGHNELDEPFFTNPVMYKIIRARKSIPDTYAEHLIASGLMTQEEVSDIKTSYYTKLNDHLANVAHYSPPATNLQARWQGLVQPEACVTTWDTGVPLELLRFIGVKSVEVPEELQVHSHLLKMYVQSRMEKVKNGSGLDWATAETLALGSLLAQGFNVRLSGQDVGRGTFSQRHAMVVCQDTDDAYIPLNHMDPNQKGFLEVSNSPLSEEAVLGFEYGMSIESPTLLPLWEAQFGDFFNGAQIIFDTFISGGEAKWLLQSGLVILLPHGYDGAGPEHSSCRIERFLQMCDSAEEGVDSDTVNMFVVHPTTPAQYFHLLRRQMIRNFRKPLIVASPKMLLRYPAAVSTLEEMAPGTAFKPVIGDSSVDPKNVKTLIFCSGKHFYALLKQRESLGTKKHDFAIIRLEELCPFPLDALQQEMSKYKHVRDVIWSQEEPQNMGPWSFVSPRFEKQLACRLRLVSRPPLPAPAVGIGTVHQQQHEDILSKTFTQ
Chain of UniProt P26149 (P26149 whole entry): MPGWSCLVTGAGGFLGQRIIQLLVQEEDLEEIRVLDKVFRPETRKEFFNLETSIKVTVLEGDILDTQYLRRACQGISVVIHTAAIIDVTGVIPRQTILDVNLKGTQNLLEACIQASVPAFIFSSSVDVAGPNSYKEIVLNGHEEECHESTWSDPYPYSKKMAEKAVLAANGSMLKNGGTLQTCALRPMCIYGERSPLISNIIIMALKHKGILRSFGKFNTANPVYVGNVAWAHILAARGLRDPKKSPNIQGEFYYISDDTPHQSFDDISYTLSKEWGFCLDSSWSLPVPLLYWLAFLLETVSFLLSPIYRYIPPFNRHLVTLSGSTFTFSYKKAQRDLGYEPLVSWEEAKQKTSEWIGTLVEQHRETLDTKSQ
Chain of UniProt Q9CYZ2 (Q9CYZ2 whole entry): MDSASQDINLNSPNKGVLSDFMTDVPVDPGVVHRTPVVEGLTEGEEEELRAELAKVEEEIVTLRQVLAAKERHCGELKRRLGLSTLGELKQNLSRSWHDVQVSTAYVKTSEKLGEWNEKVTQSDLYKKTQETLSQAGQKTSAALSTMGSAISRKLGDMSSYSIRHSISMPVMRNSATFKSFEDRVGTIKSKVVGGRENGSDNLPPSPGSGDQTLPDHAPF
Chain of UniProt Q8BX94 (Q8BX94 whole entry): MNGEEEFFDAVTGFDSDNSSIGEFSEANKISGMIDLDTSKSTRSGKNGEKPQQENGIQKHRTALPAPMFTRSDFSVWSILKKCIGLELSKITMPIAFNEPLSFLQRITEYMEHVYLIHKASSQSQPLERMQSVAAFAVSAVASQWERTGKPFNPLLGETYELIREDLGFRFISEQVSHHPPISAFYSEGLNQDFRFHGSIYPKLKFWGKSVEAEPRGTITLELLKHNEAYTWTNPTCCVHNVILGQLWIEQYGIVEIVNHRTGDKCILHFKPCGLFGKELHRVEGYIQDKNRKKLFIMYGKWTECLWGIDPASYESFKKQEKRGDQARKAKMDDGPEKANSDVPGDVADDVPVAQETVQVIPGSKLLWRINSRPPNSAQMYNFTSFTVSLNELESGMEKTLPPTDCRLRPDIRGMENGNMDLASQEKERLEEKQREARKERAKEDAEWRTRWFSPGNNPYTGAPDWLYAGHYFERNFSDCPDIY
Chain of UniProt P30561 (P30561 whole entry): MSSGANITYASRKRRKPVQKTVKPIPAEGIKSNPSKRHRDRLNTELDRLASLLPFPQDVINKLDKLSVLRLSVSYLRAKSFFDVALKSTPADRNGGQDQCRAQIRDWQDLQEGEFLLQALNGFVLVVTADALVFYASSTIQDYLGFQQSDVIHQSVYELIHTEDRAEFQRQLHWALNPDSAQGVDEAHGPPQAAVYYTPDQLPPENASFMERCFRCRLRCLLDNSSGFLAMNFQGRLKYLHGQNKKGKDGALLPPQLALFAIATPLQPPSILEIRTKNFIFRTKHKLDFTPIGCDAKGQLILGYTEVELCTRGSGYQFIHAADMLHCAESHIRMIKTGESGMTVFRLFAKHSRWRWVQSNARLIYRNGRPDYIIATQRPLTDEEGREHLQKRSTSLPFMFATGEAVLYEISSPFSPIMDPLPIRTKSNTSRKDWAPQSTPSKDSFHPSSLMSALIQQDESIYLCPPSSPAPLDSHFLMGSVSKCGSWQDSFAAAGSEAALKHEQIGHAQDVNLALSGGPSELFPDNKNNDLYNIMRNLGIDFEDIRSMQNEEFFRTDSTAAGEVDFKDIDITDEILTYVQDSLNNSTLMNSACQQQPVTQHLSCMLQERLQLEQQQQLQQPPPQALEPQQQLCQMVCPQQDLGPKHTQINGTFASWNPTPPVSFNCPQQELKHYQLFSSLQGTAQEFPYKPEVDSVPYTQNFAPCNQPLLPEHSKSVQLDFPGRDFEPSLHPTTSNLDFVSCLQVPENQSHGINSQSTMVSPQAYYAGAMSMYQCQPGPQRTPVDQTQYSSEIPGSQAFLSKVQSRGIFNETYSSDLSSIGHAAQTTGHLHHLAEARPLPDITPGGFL
Chain of UniProt Q9WV55 (Q9WV55 whole entry): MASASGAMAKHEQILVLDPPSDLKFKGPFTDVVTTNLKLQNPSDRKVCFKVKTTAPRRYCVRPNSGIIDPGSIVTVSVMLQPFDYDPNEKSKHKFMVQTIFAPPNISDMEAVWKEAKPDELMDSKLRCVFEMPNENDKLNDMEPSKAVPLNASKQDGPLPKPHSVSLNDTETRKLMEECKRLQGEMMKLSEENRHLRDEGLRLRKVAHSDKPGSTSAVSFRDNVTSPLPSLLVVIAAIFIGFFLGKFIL
Chain of UniProt Q60772 (Q60772 whole entry): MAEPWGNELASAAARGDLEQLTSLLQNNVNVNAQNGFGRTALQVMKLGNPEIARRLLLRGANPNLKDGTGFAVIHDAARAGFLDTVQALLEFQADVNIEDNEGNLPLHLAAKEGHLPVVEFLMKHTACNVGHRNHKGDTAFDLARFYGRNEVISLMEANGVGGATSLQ

Target	log2 fold change
UniProt Q60772 (peptide sequence: LGNPEIAR, peptide start residue: 47)	0.494
UniProt O55137 (peptide sequence: GLAPEQPVTLR, peptide start residue: 25)	-0.292
UniProt P41241 (peptide sequence: GSLVDYLR, peptide start residue: 272)	-1.06
UniProt Q91V04 (peptide sequence: EHSAFQAPPVKR, peptide start residue: 325)	3.7
UniProt Q9JHU4 (peptide sequence: SNLPDNLK, peptide start residue: 2024)	0.261
UniProt Q99KG5 (peptide sequence: VLYYMEK, peptide start residue: 347)	-0.236
UniProt Q2NL51 (peptide sequence: LCDFGSAK, peptide start residue: 198)	-4.01
UniProt P10649 (peptide sequence: YIATPIFSK, peptide start residue: 203)	0.584
UniProt P70424 (peptide sequence: VLGSGAFGTVYK, peptide start residue: 719)	-1.19
UniProt P42932 (peptide sequence: AIAGTGANVIVTGGK, peptide start residue: 282)	-0.803
UniProt Q9WV55 (peptide sequence: KVAHSDKPGSTSAVSFR, peptide start residue: 205)	0.313
UniProt P26149 (peptide sequence: YIPPFNR, peptide start residue: 311)	0.476
UniProt Q64261 (peptide sequence: ISAYGALNHPYFQDLER, peptide start residue: 289)	0.478
UniProt Q3TWW8 (peptide sequence: CSWQDLKDFMR, peptide start residue: 121)	1.07
UniProt P19253 (peptide sequence: LAHEVGWK, peptide start residue: 141)	0.254
UniProt Q9R117 (peptide sequence: NVLLDNDR, peptide start residue: 1025)	-1.42

Target	log2 fold change
UniProt A2ATU0 (peptide sequence: SSLYSSDIGK, peptide start residue: 380)	0.605
UniProt P30561 (peptide sequence: HKLDFTPIGCDAK, peptide start residue: 285)	-1.1
UniProt P56395 (peptide sequence: YYTLEEIQK, peptide start residue: 11)	0.367
UniProt P12710 (peptide sequence: DIKGVSEIVHEGK, peptide start residue: 34)	0.719
UniProt Q3UYH7 (peptide sequence: SLLEGLLQR, peptide start residue: 423)	-0.733
UniProt A2A974 (peptide sequence: SLSDKDLR, peptide start residue: 303)	0.2
UniProt Q9CYZ2 (peptide sequence: LGEWNEK, peptide start residue: 113)	0.397
UniProt P18653 (peptide sequence: ADPSQFELLK, peptide start residue: 57)	-1.44
UniProt Q8CIN4 (peptide sequence: TIVSIGDPK, peptide start residue: 238)	-2.05
UniProt O35857 (peptide sequence: NSKGEVYDGDPDKVQR, peptide start residue: 403)	-0.52
UniProt Q8BX94 (peptide sequence: TALPAPMFTR, peptide start residue: 62)	0.84
UniProt Q62445 (peptide sequence: RFECPECSKR, peptide start residue: 704)	-1
UniProt Q99J95 (peptide sequence: IGQGTFGEVFK, peptide start residue: 25)	-1
UniProt Q62073 (peptide sequence: VNHPNIVK, peptide start residue: 84)	-1.73
UniProt P70268 (peptide sequence: EGMGYGDR, peptide start residue: 805)	-3.03

From the supplement of paper PMC12819154, “High-throughput peptide-centric local stability assay extends protein–ligand identification to membrane proteins, tissues and bacteria” (Nature Structural & Molecular Biology, 2025)
